# Screens (PubChem)
# CYP2C19 inh: blockers of cytochrome P450 2C19 activity – biochemical, luminescence, ADME assay, primary screen. CYP2C19 Supersomes, luciferin-H EGE luminescence, 30 min. inhibition, % at 5 µM. actives 21% (n = 96,000);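 active means CYP2C19 inhibition above a set limit at 5 µM in the primary screen, cut at about 50% in these data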;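 further: plate controls were negative control wells for no effect and 2.5 mM tranylcypromine positive control for full effect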
# CYP2C9 activ: human CYP2C9 activators, primary screen, biochemical, luminescence. Cytochrome P450 2C9 (Homo sapiens), P11712. recombinant CYP2C9, luciferin-H conversion; active compounds read high; factor 1 = untreated enzyme, 0 = blocked. activation factor at 5 µM. actives 1.4% (n = 96,000). AID 1024, 2008;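 active means activation factor of 2 or more for CYP2C9 at a 5 µM dose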;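 further: 0 = sulfaphenazole-blocked wells and 1 = vehicle-only wells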
# CYP2C9 inh: blockers of cytochrome P450 2C9 activity – biochemical, luminescence, ADME assay, primary screen; CYP2C9 Supersomes, luciferin-H conversion; actives 20% (n = 96,000); inhibition, % at 5 µM; P11712; AID 777, 2007;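 active means blocking of liver enzyme CYP2C9 beyond about 50% at 5 µM, limit read from the data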
# Cav32 inh: Cav3.2 calcium influx blockers – cell-based, Fluo-4 calcium fluorescence, FDSS, MLSMR library, primary screen | Voltage-dependent T-type calcium channel subunit alpha-1H (Homo sapiens), O95180 | Cav3.2-expressing cells; active compounds read low | B-score at 10 µM | actives 4% (n = 100,000) | AID 449739, 2010;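 active means single-dose well whose peak fluorescence ratio is a statistical outlier from its plate by either plate-standardised score or position-corrected B-score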
# CYP2C19 activ: human CYP2C19 activators, primary screen, biochemical, luminescence; recombinant CYP2C19, luciferin-H EGE luminescence; active compounds read high; 0 = fully inhibited enzyme, 1 = untreated enzyme; activation factor at 5 µM; 96,000 tested, under 10 active; AID 1025, 2008;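 active means activation factor of at least 2 at 5 µM in the primary screen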;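 further: 0 = wells with 2.5 mM tranylcypromine and 1 = vehicle-only wells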
# Pyk2 oligo antag: antagonists of Pyk2 self-association, primary screen, Q293 cells, FERM NanoBiT luminescence, HTS | active compounds read low | z-score (the deposit names both 25 µM and 10 µM) | actives 0.83% (n = 99,000) | AID 1347419, 2020;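 active means Z-score of -3 or lower, scaled per plate to the spread of control and sample wells; inactive means z-score above -3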;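 further: negative z-score means lost luminescence so less FERM oligomerization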
# An asterisk follows results filed as active; . = no result given. A selection: hits, their analogues and other compounds. The true share with any hit is near 27%.
SMILES,CYP2C19 inh,CYP2C9 activ,CYP2C9 inh,Cav32 inh,CYP2C19 activ,Pyk2 oligo antag
CC(=O)Oc1ccc(N2C(=O)C3C4C=CC(CO)(O4)C3C2=O)cc1 (configuration not stated),-16.0,1.3,-33.0,0.0133,1.2,0.65
O=C(CSc1nnc(-c2cccs2)o1)OC1CCCCC1,47.4,0.6,36.6,-0.625,0.5,-0.16
COCCCNC(=S)NNC(=O)c1cccnc1,-4.5,0.8,20.2,1.24,1,0.66
O=C(NCCc1csc(-c2cccnc2)n1)c1ccccc1,82.4*,0.4,64.9*,0.148,0.2,.
Cc1ccnc(NC(=O)c2ccc(N3C(=O)CCC3=O)cc2)c1,-5.8,1,-4.1,0.885,1.1,1.86
COC(=O)c1cc2ccsc2n1Cc1cc(=O)n2ccccc2n1,52.6*,0.1,92.3*,-0.0133,0.5,-0.42
Cn1c(CNc2nc3ccccc3n2CCN2CCCCC2)nc2ccccc21,-7.6,1,-3.5,0.935,1.1,0.4
c1ccc2c(c1)OCC(c1nnc3n1-c1ccccc1SC3)O2 (configuration not stated),95.8*,0.2,84.8*,-3.02,0,-1.37
CC(=O)O[C@@H]1[C@@H](OC(C)=O)[C@H](n2ccc3cc([N+](=O)[O-])ccc32)OC[C@@H]1OC(C)=O,.,.,.,0.379,.,0.85
O=C(Nc1ccncc1)c1cn(-c2ccccc2)nc1-c1cccs1,93.6*,0.1,92.8*,.,0.1,-1.6
CN(C)c1ccc(P(=O)(OCc2ccccc2)C(O)c2cccnc2)cc1 (configuration not stated),48.3,0.4,58.2*,0.132,0.5,0.25
Cc1cc(C(=O)Cn2cncn2)c(C)n1CCc1ccc(F)cc1,98.7*,0.3,67.2*,0.447,0,-0.37
Cc1cc(C)c2c(c1)/C(=N/NC(=S)Nc1ccc(F)cc1)CCC2,-9.0,1.3,-26.6,0.541,1.1,0.38
CCN1CCc2c(C#N)c(N3CCCCC3)nc(NCc3ccccc3)c2C1,30.5,0.3,70.5*,-1.44,0.7,0.88
Cc1cc(C)nc(N/N=C/c2ccccc2OCc2ccccc2)n1,.,.,.,.,.,-0.07
COc1c(-c2ccc(O)cc2)oc2cc(O)cc(O)c2c1=O,.,.,.,-0.758,.,.
COC(=O)c1cc(F)c(-n2cncn2)c(F)c1,70.0*,0.9,9.4,1.08,0.3,0.73
Cc1cccc(Oc2cnn(C(C)(C)C)c(=O)c2Cl)c1,.,.,.,-0.637,.,-1.06
CCc1ccc(NC(=O)CSc2nc3ccccc3c(=O)n2CCCC(=O)N2CCCC2)cc1,36.6,0.6,38.5,-0.644,0.6,-1.79
O=C(CSc1nc2ccccc2c(=O)n1Cc1ccccc1)NCc1ccco1,9.4,1,0.0,0.19,0.9,-0.57
Cc1cc(C(=O)Nc2ccc3c(c2)OCO3)cs1,70.0*,0.5,47.9,-0.535,0.3,1.54
C=CCn1c(SCC(=O)NCc2ccc3c(c2)OCO3)nnc1C1COc2ccccc2O1 (configuration not stated),64.7*,0.5,52.8*,-3.32,0.4,2.57
O=C(Nc1ccc2c(c1)OCO2)Nc1ccc(Cl)cc1Cl,19.4,0.9,9.5,0.0228,0.8,-0.53
CCOC(=O)c1nnn(-c2nonc2N)c1-c1cccs1,67.6*,1,4.1,-0.0779,0.3,-0.27
O=C(c1ccco1)N1CCN(C(c2ccccc2F)c2nnnn2Cc2cccs2)CC1 (configuration not stated),8.4,0.9,14.0,0.0031,0.9,-1.03
COc1ccc(C(=O)NCCn2cc(SCC(=O)Nc3nnc(C)s3)c3ccccc32)cc1,.,.,.,-2.41,.,-1.49
